This note sets out measurements from PubChem BioAssay (NCATS).

The test system of assay [1] is MKL-1. Briefly: qHTS assay to identify novel small-molecules to repurpose for Merkel cell carcinoma treatment (AID 1296009). Note: nearly all actives have a fitted effect of over 60% in size. Note: potency is the fitted concentration of half-maximal effect. The settings on record: MCC and control cell lines, CellTiter-Glo viability, 72 h; series mostly up to 46 µM. In outline:
(§1)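 Cell viability, measured as CellTiter-Glo luminescence, was normalized between DMSO and no-cell wells. The cells had been exposed to 8- or 11-point compound dilutions for 72 hr at 37 degree celsius.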
On the technique in general: Quantitative high-throughput screening tests each substance at several concentrations.

The test system of assay [2] is MKL-2. The description is as above. As to conditions: MCC and control cell lines, CellTiter-Glo viability, 72 h; series mostly up to 46 µM. Put shortly: as §1
On the technique in general: In ATP-based viability assays light output follows the ATP content of the culture.

Assay [3] deals with NIH3T3. Described as above. The settings on record: MCC and control cell lines, CellTiter-Glo viability, 72 h; series mostly up to 44.8 µM. In outline: as §1
Assay [4] deals with UISO. The description is as above. The settings on record: MCC and control cell lines, CellTiter-Glo viability, 72 h; series mostly up to 46 µM. In outline:
as §1

Assay [5] has as its system WaGa. The assay is described as above. As to conditions: MCC and control cell lines, CellTiter-Glo viability, 72 h; series mostly up to 46 µM. In outline:
as §1

In assay [6] the test system is C33A. In words: Primary qHTS to identify gynecologic anti-cancer compounds using libraries of approved drugs and bioactive compounds (AID 1345084). Note: nearly all actives have a fitted effect of over 55% in size. As to conditions: Gynecologic cancer cell panel viability, ATPlite luminescence, 48 h; series mostly up to 57.5 µM. Put shortly: (§2)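 Cells, 1,000 per well, were allowed to settle for 16 h at 37 C before compound addition. Five concentrations were tested for 48 h, and viability was read by ATPlite luminescence after 15 min at room temperature.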

In assay [7] the test system is CASKI. The description is as above. The settings on record: Gynecologic cancer cell panel viability, ATPlite luminescence, 48 h; series mostly up to 57.5 µM. In outline: as §2
The subject of assay [8] is Es-2. The description is as above. As to conditions: Gynecologic cancer cell panel viability, ATPlite luminescence, 48 h; series mostly up to 57.5 µM. In outline:
as §2

The subject of assay [9] is HeLa. Described as above. As to conditions: Gynecologic cancer cell panel viability, ATPlite luminescence, 48 h; series mostly up to 57.5 µM. In outline: as §2
The subject of assay [10] is Hek293T. The description is as above. The settings on record: Gynecologic cancer cell panel viability, ATPlite luminescence, 48 h, control line for the selectivity index; series mostly up to 57.5 µM. In outline: as §2
In assay [11] the test system is JEG-3. The description is as above. The settings on record: Gynecologic cancer cell panel viability, ATPlite luminescence, 48 h; series mostly up to 57.5 µM. In outline: as §2
Assay [12] relates to OV90. Described as above. The settings on record: Gynecologic cancer cell panel viability, ATPlite luminescence, 48 h; series mostly up to 57.5 µM. Put shortly: as §2
For assay [13], the system named is PA-1. Described as above. The settings on record: Gynecologic cancer cell panel viability, ATPlite luminescence, 48 h; series mostly up to 57.5 µM. Put shortly: as §2
Assay [14] deals with SKOV3. The assay is described as above. The settings on record: Gynecologic cancer cell panel viability, ATPlite luminescence, 48 h; series mostly up to 57.5 µM. In outline: as §2
The subject of assay [15] is Tov-21-G. The description is as above. The settings on record: Gynecologic cancer cell panel viability, ATPlite luminescence, 48 h; series mostly up to 57.5 µM. Put shortly:
as §2

In assay [16] the test system is Tov112D. The description is as above. As to conditions: Gynecologic cancer cell panel viability, ATPlite luminescence, 48 h; series mostly up to 57.5 µM. Put shortly: as §2
The nature of assay [17]: Drug repurposing screens with cells derived from glioblastoma tumor samples (AID 1345199). Note: nearly all actives have a fitted effect of over 40% in size. As to conditions: GBM patient neurospheres viability, ATP luminescence, 48 h. Put shortly: (§3)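 Primary testing used CD133+ neurospheres from four GBM patients, seven concentrations, 48 h exposure and ATP-based viability; confirmation added three slower-growing patient lines.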
Assay [18] has as its system astro. The description is as above. The settings on record: viability, ATP luminescence, 48 h; series mostly up to 45.9 µM. In outline: as §3

Results filed as inconclusive are left out. Unmarked numbers belong to inactive results. The source made the active and inactive calls. Calls come from the whole dose curve; as a rule, active = well fitted curve in the direction sought with a large enough effect; inconclusive = small, poorly fitted or top-dose-only effect, or another doubt; inactive = no such curve, though single readings can be large; an effect the other way counts as inactive or inconclusive.
% is set by controls: 0 for no effect and ±100 for the full control effect.

Regarding `Cc1cnc(-c2cc(N3CCN(C(=O)CCS(C)(=O)=O)CC3)ncc2Cl)c(C)c1`, the Potency result in assay [1], in [2], in assay [3], in assay [4], in assay [5] and in [6] was “inactive” each time. The Potency entry in [7], in assay [8], in assay [9], in [10], in assay [11] and in assay [12] was “inactive” in each case. Moreover, the Potency entry in [13], in assay [14], in [15] and in assay [16] was “inactive” throughout.
In the case of `Cn1c(=O)c(Oc2ccc(F)cc2F)cc2cnc(NC3CCOCC3)nc21`, the Potency entry in assay [1], in [2], in assay [4] and in [5] was “inactive” throughout.
Turning to `CC1(C)[C@H]2CC[C@]3(C)[C@@H](C(=O)C=C4[C@@H]5C[C@@](C)(C(=O)O)CC[C@]5(C)CC[C@]43C)[C@@]2(C)CC[C@@H]1O`, the Potency entry in assay [1], in assay [2], in [4] and in [5] was “inactive” throughout.
Consider `CCCCC(C=O)NC(=O)C(CC(C)C)NC(=O)OCc1ccccc1` (stereo unspecified), for which the Potency result in assay [1], in assay [2], in assay [4] and in assay [5] was “inactive” in each case.
With `N#CC(c1ccnc(NCCc2cccnc2)n1)c1nc2ccccc2s1` (stereo unspecified), the Potency entry in assay [1], in [2] and in [4] was “inactive” in each case.
Take `CN1CCN2c3ncccc3Cc3ccccc3C2C1` (stereo unspecified): the Potency entry in [1], in [2], in assay [3], in assay [4], in assay [5] and in assay [18] was “inactive” in each case. The activity, negative = cell killing is -0.787% in assay [17] (at 45.9 µM (top of the series), tumour line B); -14.6% in [17] (at 45.9 µM (top of the series), tumour line D); 14.4% in [17] (at 46.1 µM (top of the series), tumour line C).
As to `COc1c(C)c2c(c(O)c1CC=C(C)CCC(=O)O)C(=O)OC2`, the Potency in [1] is 4690 nM (active); in [2], 2090 nM (active); in assay [4], 9350 nM (active); in [5], 3320 nM (active).
Take `C[C@H](CCC(=O)O)[C@H]1CC[C@H]2[C@H]3[C@@H](CC[C@]12C)[C@@]1(C)CC[C@@H](O)C[C@H]1C[C@@H]3O`: the Potency result in assay [1], in assay [2] and in assay [4] was “inactive” in each case.
As to `CCCCOCCOc1nc(-c2ccc(C(=O)O)c(F)c2)sc1C`, the Potency entry in [1], in assay [2], in assay [4] and in [5] was “inactive” throughout.
`N#CC(=C1Nc2ccccc2S1)c1ccnc(OCc2ccc(CN3CCOCC3)cc2)n1`: the Potency in [1] is 118 nM (active); in assay [2], 132 nM (active); in assay [4], 1480 nM (active); in assay [5], 132 nM (active).
Regarding `C[C@@H]1CC=CC=CC=CC=C[C@@H](O[C@@H]2O[C@H](C)[C@@H](O)[C@H](N)[C@H]2O)C[C@@H]2O[C@](O)(C[C@@H](O)C[C@@H]3O[C@@H]3C=CC(=O)O1)C[C@H](O)[C@@H]2C(=O)O`, the Potency entry in assay [1], in assay [2], in [4] and in assay [5] was “inactive” each time.
With `CC(C)C[C@@H](N)[C@H](O)C(=O)N[C@H](C(=O)N[C@H](C(=O)N[C@@H](CC(=O)O)C(=O)O)C(C)C)C(C)C`, the Potency result in assay [1], in assay [2], in [4] and in assay [5] was “inactive” each time.
Turning to `COc1cc(N2CCN(C)CC2)ccc1Nc1nc(N)c(C(=O)c2c(Cl)cccc2Cl)s1`, the Potency result in [1], in [2], in assay [4] and in [5] was “inactive” in each case.
`COc1ccc2c(c1)CC[C@H]1[C@@H]2CC[C@]2(C)[C@@H](NCCCCCCN3C(=O)C=CC3=O)CC[C@H]12`: the Potency entry in assay [1], in assay [2], in assay [4] and in assay [5] was “inactive” each time.
